According to PubChem BioAssay AID1850 (Southern Research Specialized Biocontainment Screening …, 2009):
Among all 310,000 compounds or so, about 1,000 (0.32%) were called active. The list is a sample of the results. Potency and affinity values are given separately. Unmarked numbers belong to inactive results. The rule behind the calls is not given here.

experiment: Inhibition of PhoP regulon, Salmonella typhi GFP reporter cells, confirmation, 4 h (AID 1850); conditions: Salmonella Typhi PhoP-promoter GFP reporter, fluorescence, at 50 µM, hits give high values;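 note: 0% = induced wells with vehicle and 100% = uninduced wells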

SMILES | inhibition [%]
O=C(C[n+]1cccc(CNC(=O)c2ccc(OC(F)F)cc2)c1)Nc1ccc(F)cc1 | -3.3
O=C(C[n+]1cccc(CNC(=O)c2ccc(OC(F)F)cc2)c1)Nc1cccc(C(F)(F)F)c1 | 1.69
O=C(COC(=O)C1=COCCO1)Nc1ccc(F)cc1 | 2.51
Cc1ccc(SCC(=O)Nc2ccc3c(c2)C(=O)NC3=O)cc1 | 5.23
Oc1ccc(C23CC4CC(CC(C4)C2)C3)cc1O | 0.69
Oc1ccccc1CNCC12CC3CC(CC(C3)C1)C2 | 6.43
C=CCNC(=O)c1cccc(OC2CCN(CC(C)(C)C)CC2)c1 | -1.47
O=C(Nc1cccc(S(=O)(=O)N2CCCC2)c1)c1ccncc1 | -14.8
Nc1c(Cl)ncnc1N/N=C/c1ccncc1 | 5.13
Nc1c(Cl)ncnc1N/N=C/c1ccc2ccccc2n1 | 8.37
O=C(C[n+]1cc(Br)cc2ccccc21)c1ccc(Br)cc1 | 5.62
O=C(C[n+]1cc(Br)cc2ccccc21)c1ccccc1 | 22
CCCNC(=O)CSc1nnc(-c2ccc(F)cc2)o1 | -7.43
CC1CN(CC(O)COc2ccc(C#N)cc2)CCN1CC(O)COc1ccc(C#N)cc1 (configuration not stated) | 9.68
O=C(Cc1cccs1)Nc1cccc([N+](=O)[O-])c1 | 0.05
O=C(Nc1cccc([N+](=O)[O-])c1)Nc1cccc([N+](=O)[O-])c1 | 1.71
CN(C)S(=O)(=O)c1cccc(-c2csc(=Nc3ccccc3)n2CCCN2CCOCC2)c1 | 4.21
COc1ccc(C(=O)c2no[n+]([O-])c2C(=O)c2ccc(OC)cc2)cc1 | 21.3
Cc1ccc(C(=O)c2no[n+]([O-])c2C(=O)c2ccc(C)cc2)cc1 | 19.9
O=C(NCCN1CCOCC1)c1ccc2c(c1)N(Cc1c(F)cccc1Cl)C(=O)c1ccccc1S2 | -4.77
CCc1nnc(NC(=O)c2cccc(S(=O)(=O)N3CCc4ccccc43)c2)s1 | -12.3
Oc1c(Br)cccc1/C=N/c1ncn[nH]1 | -5.35
Oc1c(Cl)cc(Cl)cc1/C=N/c1ncn[nH]1 | 3.2
O=[N+]([O-])C(=C1Nc2ccccc2N1)/C(Cl)=C(/Cl)Br | -3.57
O=[N+]([O-])C(=C1Nc2ccccc2N1)C(Cl)=C(Cl)Cl | -0.56

SMILES | inhibition [%]
Cc1ccc(S(=O)(=O)NCCC(=O)Nc2ccncc2)cc1C | 9.54
COCCNC(=O)C1CC(c2ccc(F)cc2)=NO1 (configuration not stated) | -13.4
Cc1ccc(S(=O)(=O)N2CCCC2C(=O)NCc2ccccc2F)cc1 (configuration not stated) | -7.81
CCN(CC)CCCn1c2c(c(SCC(=O)Nc3ccc4c(c3)OCCO4)nc1=O)CCC2 | 11.9
Cc1ccsc1CN(C)C(=O)CCc1nnc(COc2ccccc2)o1 | -5.48
Cc1[nH]n(-c2ccccc2)c(=O)c1/C=N/NC(=O)COc1ccccc1[N+](=O)[O-] | -5.18
Cc1ccc(OCC(=O)N/N=C\c2c(C)n(C)c3ccccc23)c([N+](=O)[O-])c1 | -4.6
COCCNC(=O)c1onc(CS(=O)(=O)c2cc(C)cc(C)c2)c1C(=O)NCCOC | 5.4
O=C(NCc1ccc2c(c1)OCO2)c1cccc([N+](=O)[O-])c1 | -1.83
COc1ccc(/C=C2/C(=O)N(c3nc4ccccc4s3)N=C2CSc2ccc(Cl)cc2)cc1 | 3.84
CC(C)N1CCc2c(sc(NC(=O)c3ccc([N+](=O)[O-])o3)c2C(N)=O)C1 | -4.77
NC(=O)c1c(NC(=O)c2ccc([N+](=O)[O-])o2)sc2c1CCCC2 | -5.17
Cn1c(=O)cc(OCCCC(=O)NCc2cccnc2)c2ccccc21 | 0.57
COc1ccccc1N1C(=O)c2cccnc2C1=O | -1.48
Cc1cccc(/C=C/C(=O)c2cc(Br)ccc(=O)c2O)c1 | 4.56
CCc1ccc(/C=C/C(=O)c2cc(Br)ccc(=O)c2O)cc1 | -13.9
CCOC(=O)C1(CC)CC(CSc2nc3ccccc3[nH]2)OC1=O (configuration not stated) | 5.22
O=C(O)c1cccnc1Sc1ccccc1Cl | -7.16
c1ccc(CN2CCN(Cc3c[nH]c4ccccc34)CC2)cc1 | 1.99
Clc1ccccc1N1CCN(Cc2c[nH]c3ccccc23)CC1 | -13.8
Nc1ccc(Sc2ccc([N+](=O)[O-])cc2)cc1 | -7.65
Nc1ccccc1SC(C[N+](=O)[O-])c1ccccc1 (configuration not stated) | 15.4
COc1cc(/C=N/NC(=O)c2ccncc2)ccc1Oc1ccc([N+](=O)[O-])cn1 | 4.23
OC(CN1CCCCC1)Cn1c2ccccc2c2ccccc21 (configuration not stated) | -5.86
O=c1c2ccccc2n(CC(O)CN2CCCCC2)c2ccccc12 (configuration not stated) | -2.95

SMILES | inhibition [%]
COc1ccc(OCC(O)CNCc2ccco2)cc1 (configuration not stated) | 0.683
OC(CNCc1ccco1)Cn1c2ccccc2c2ccccc21 (configuration not stated) | 1.11
CC1(C)CC(OC(=O)c2ccco2)CC(C)(C)N1O | -11.8
CCn1nc(C(=O)OCC(=O)N(CC(C)C)c2c(N)n(Cc3ccccc3)c(=O)[nH]c2=O)c2ccccc2c1=O | -10.1
Cc1csc(NC(=O)CSc2nnc3c4ccccc4nc(C(C)(C)C)n23)n1 | -6.02
CN(C)/C=C/c1onc(-c2c(F)cccc2Cl)c1C#N | -0.05
Brc1ccc(-c2cn3c(n2)CCc2ccc4cccnc4c2-3)cc1 | 1.82
COc1ccc(-n2c(-c3ccc(Br)cc3)c[n+]3c2CCc2ccccc2-3)cc1 | 13.6
COc1ccc(-c2nc(CS(=O)(=O)CC(=O)Nc3cccc(C(C)=O)c3)c(C)o2)cc1 | -8.19
CC(=O)c1ccc(O)c(CSc2nncn2C)c1 | -0.79
COC(=O)C1=C(C)N(Cc2ccccc2)C(=NCc2ccccc2)N[C@H]1c1cccc(F)c1 | -0.78
COC(=O)C1=C(C)N(Cc2ccccc2)C(=NCc2ccc(OC)cc2)N[C@H]1c1cccc(F)c1 | 10.3
CCCNC(=O)c1cc(-c2ccccc2)c(N2CCCCC2)s1 | 9.44
CCCCc1ccc(NC(=O)CSc2nc(=O)n(CCN(C)C)c3c2CCC3)cc1 | 11.9
Cc1cccc(NC(=O)c2cc(S(=O)(=O)N(C)c3ccc(F)cc3)ccc2Cl)n1 | 8.42
Oc1ccccc1Nc1ccccn1 | -1.96
c1ccc(Nc2ccccn2)nc1 | -2.23
Cc1ccc(S(=O)(=O)N2CCC(C(=O)O)CC2)cc1 | -0.71
CCOCCCn1c(=S)[nH]c2cc(C(=O)NCCc3ccc(OC)c(OC)c3)ccc2c1=O | 3.11
CCCC(CCC)C(=O)Nc1ccc2c(c1)N(C(=O)CN1CCN(C)CC1)c1ccccc1CC2 | 5.91
COC(=O)/C(=C\C(=O)c1ccccc1)Nc1ccc(OC)cc1 | -7.68
C/C(=C\C(=O)c1ccccc1)Nc1ccc(O)cc1 | -9.8
Cc1ccc(NC(=O)NNC(=O)c2ccccc2)cc1 | 1.31
Cc1ccc(NC(=O)c2ccccc2)cc1 | -5.33
O=C(NCc1ccc(Cl)cc1)N1CCc2ccccc2C1 | 2.15

SMILES | inhibition [%]
COc1ccc2c(c1)CC/C(=C\c1ccc(C)o1)C2=O | -3.7
CC1Cc2ccccc2N1Cc1nc2scc(-c3cccs3)c2c(=O)[nH]1 (configuration not stated) | 0.2
O=C(OCC(=O)N1CCOCC1)c1ccccc1O | 5.57
CC1CC(C)CN(C(=O)COC(=O)c2ccc[nH]c2=O)C1 (configuration not stated) | -8.36
CCCC(=O)N1CCN(c2nc3ccccc3s2)CC1 | -3.88
Cc1ccc2c(Cl)cc(Cl)c(OCC(=O)N(C(C)C)C(C)C)c2n1 | -1.43
Cc1ccc2c(Cl)cc(Cl)c(OCC(=O)NC(C)(C)C)c2n1 | -16.9
COc1cccc(C(=O)NC2CCCc3ccccc32)c1OC (configuration not stated) | -9.26
CS(=O)(=O)N(CCc1ccccc1)CC(=O)N1CCN(c2ccccc2)CC1 | -4.94
COc1ccc(CCNC(=O)COC(=O)C23CC4CC(CC(C4)C2)C3)cc1 | -12.8
CCc1ccccc1NC(=S)N1CCCCCC1 | -5.25
Cc1cc([N+](=O)[O-])nn1CC(=O)N/N=C/c1ccc(O)cc1O | 18.8
O=C(Cn1cncn1)N/N=C/c1ccccc1Cl | -13.1
O=C(Cn1cncn1)N/N=C/c1cccc2ccccc12 | -7.61
Cc1cc([N+](=O)[O-])nn1CC(=O)N/N=C/c1ccccc1Br | 13.2
O=C(NCC1CCCO1)c1cccc(Oc2ccccc2)c1 (configuration not stated) | -8.15
Cc1cccc(N=Cc2cc(Br)cc(Cl)c2O)c1 | 10.7
CN(C)c1ccc(C(=O)N/N=C/c2cc(Br)cc(Br)c2O)cc1 | -1.06
O=C(O)c1ccccc1N/N=C/c1cc(Br)cc(Br)c1O | 5.52
Brc1cccc(C=Nc2cccc3ncccc23)c1 | -0.83
O=C(O)c1cccc(N/N=C/c2cc(Br)cc(Br)c2O)c1 | -6.95
Oc1c(Br)cc(Br)cc1C=Nc1cccnc1 | 7.09
